About 83,000 compounds went through this panel and 20% of them were active in at least one assay; those are over-represented in the sample as a whole.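 Values shown are percent growth following 48 h exposure of cells in 96-well plates to a single concentration of compound; below 10 was considered active.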 A number with no mark means an inactive call. The source made the active and inactive calls.

For this experiment, the system named is HL-60(TB) leukemia. The experiment in a line: NCI-60 one-dose screen, 48 h (100 = growth as untreated, 0 = no growth, -100 = all killed). Particulars: 10 µM unless noted.
Consider `O=C1N/C(=C\c2ccccc2)c2ncccc21`, for which the growth was 117%. To `c1ccc(CCCCc2ccc3ccccc3n2)cc1` belongs 102%; to `C/C=C(/C(=O)NC(N)=O)C(C)C`, 91%; to `COC(=O)c1ccc(Cn2cnc3c(N)ncnc32)cc1`, 67.6%. As to `CC(C)C[C@@H](NC(=O)[C@@H](Cc1ccccc1)NC(=O)c1cnccn1)B1O[C@H]2[C@H](O)[C@@H](C(=O)NCCCC[C@@H]3NC(=O)[C@@H](Cc4ccccc4)NC(=O)[C@H](CC(=O)O)NC(=O)CNC(=O)[C@H](CCCN=C(N)N)NC3=O)O[C@@H](CN)[C@H]2O1`, the growth was -1.86% (active). The figure for `COc1ccccc1CNCCCN1C(=O)c2ccc3c4c(ccc(c24)C1=O)C(=O)N(CCCOCCCCOCCCN)C3=O` is -50.2% (active); for `C=CC(C)(O)CCC1C(=C)CCC2C(C)(C)CCCC12C` (stereo unspecified) it is 82.1%; for `CCn1cc(C(=O)O)c(=O)c2cc(F)c(N3CCN(CC(=O)Nc4ccccc4)C(C)C3)c(F)c21` (stereo unspecified) it is 104%. Consider `N#CCCc1ccc(O)cc1`, for which the growth was 95.6%. For the compound `Cc1ccc2sc3c(NCCCN)nc4ccccc4c3c(=O)c2c1`, the growth was -27.1% (active). Consider `CCOC(=N)CC(=O)Nc1cccc(C)c1Cl`, for which the growth is 111%.

Consider `COc1cc(/C=N/O)nc(-c2ccccn2)c1`, for which the growth was -13.5% (active). To `O=C(c1ccccc1)c1ccco1` belongs 86.1%; to `CN1CCN(c2ccc(C(=O)Nc3n[nH]c4ccc(Cc5cc(F)cc(F)c5)cc34)c(NC3CCOCC3)c2)CC1`, -57.1% (active). On to `O=c1cn[nH]c2ccc(Br)cc12`, for which the growth is 85.5%. As to `Nc1c(C(=O)Nc2cccc(Cl)c2)sc2ncc(Cl)cc12`, the growth was 88.7%. To `O=C(CCN1CCCC1)Nc1ccc2c(NCCCCc3ccccc3)c3ccccc3nc2c1` belongs -62.3% (active); to `NC(=O)NCCCC(N)C(=O)O` (stereo unspecified), 105%; to `O=c1cc(-c2ccc3c(c2)OCCO3)oc2cc(Cl)ccc12`, 110%.

With `CCn1c(Cc2ccccc2Nc2c(Cl)cccc2Cl)nnc1SCC(=O)NN1C(=O)/C(=C/c2cc(OC)c(O)c(OC)c2)SC1=S`, the growth is -1.07% (active).

With `COc1cc(-c2cc(C(=O)N3CCN(C(=O)c4ccccc4NCc4cccs4)CC3)nc3cc(-c4ccccc4)nn23)cc(OC)c1OC`, the growth is 82.7%. The figure for `Cc1c2ccccc2nc2cc3c(cc12)[C@H]1CC[C@]2(C)C(=O)CC[C@H]2[C@@H]1CC3` is 97.1%; for `N#C/C(=C1\SC(=O)CN1c1ccccc1)c1nc2ccccc2s1` it is 92.8%. As for `Cc1c(C(=O)OCCO)cc(-c2ccc(Cl)cc2)n1-c1ccc(Cl)cc1Cl`, the growth is 59.7%. To `CN(C)c1ccc(/C=C(\C#N)c2nc3ccccc3s2)cc1` belongs 93.3%; to `O=C(Nc1cccc(Cl)c1)Oc1c(Br)c(Br)c(Br)c(Br)c1Br`, 88.4%.
